The panel holds about 79,000 compounds, 15% with a hit somewhere; the sample as a whole holds those more often. Calls of active or inactive are those of the source. Rule as the data show it: active = growth inhibition above about 70%; inactive = the rest.
How the values were obtained:
[1] = NCI Yeast Anticancer Drug Screen. Data for the mlh1 strain (AID 171);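 also: 0% = growth of vehicle-treated control cultures of the same strain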; details: S. cerevisiae mlh1 strain growth inhibition, active compounds read high
In short: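 Here the genetically defined yeast mutant is grown with each compound, and the extent to which its growth falls below that of vehicle-exposed cells is reported.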

[2] = NCI Yeast Anticancer Drug Screen. Data for the sgs1 strain (AID 173);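 also: 0% = growth of vehicle-only control cultures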; details: S. cerevisiae sgs1 mutant, active compounds read high
In short: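 Relative growth inhibition, referenced to vehicle, was determined in a yeast strain with a defined alteration affecting DNA damage repair or cell cycle control after compound exposure.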

[3] = NCI Yeast Anticancer Drug Screen. Data for the mlh1 rad18 strain (AID 175); details: S. cerevisiae mlh1 rad18 strain growth inhibition, active compounds read high
In short: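 In this whole-cell yeast screen, a strain with altered DNA damage repair is challenged with compound, and its growth is measured against matched vehicle-treated controls.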

[4] = NCI Yeast Anticancer Drug Screen. Data for the rad52 strain (AID 147);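 also: 0% = growth of vehicle-treated control cultures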; details: S. cerevisiae rad52 mutant growth inhibition, active compounds read high
In short: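 Measured: yeast growth inhibition. System: strain with a defined DNA damage repair alteration. Reference: vehicle-treated control cultures.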

[5] = NCI Yeast Anticancer Drug Screen. Data for the wt1 strain (AID 149);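 also: 0% = growth of vehicle-treated wt1 cultures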; details: S. cerevisiae wt1 strain (SPY 50644) growth inhibition, active compounds read high
In short: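 Vehicle-normalised growth inhibition; strain wt1; compound exposure.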

[6] = NCI Yeast Anticancer Drug Screen. Data for the mgt1 strain (AID 153); details: S. cerevisiae mgt1 mutant growth inhibition, active compounds read high
In short: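 After exposure of the mgt1 yeast mutant to compound, growth was measured and reported as inhibition compared with vehicle controls.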

[7] = NCI Yeast Anticancer Drug Screen. Data for the rad50 strain (AID 155);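 also: 0% = growth of vehicle-only cultures of the same strain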; details: S. cerevisiae rad50 strain growth inhibition, active compounds read high
In short: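 A DNA repair-deficient yeast mutant serves as the test organism; compound-induced growth inhibition is calculated against vehicle-treated cells.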

[8] = NCI Yeast Anticancer Drug Screen. Data for the mec2-1 strain (AID 157); details: S. cerevisiae mec2-1 strain, active compounds read high
In short: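 Test agents were screened against the mec2-1 yeast strain, with defined DNA repair or cell cycle alteration. Growth was scored as inhibition against vehicle-only controls.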

[9] = NCI Yeast Anticancer Drug Screen. Data for the rad14 strain (AID 159);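 also: 0% = growth of vehicle-treated control cultures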; details: S. cerevisiae rad14 strain growth inhibition, active compounds read high
In short: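 Vehicle-treated cultures served as the baseline for growth inhibition of a DNA repair-mutant yeast strain exposed to each compound.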

[10] = NCI Yeast Anticancer Drug Screen. Data for the sgs1 mgt1 strain (AID 161);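 also: 0% = growth of cultures given vehicle only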; details: S. cerevisiae sgs1 mgt1 strain, active compounds read high
In short: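 Test agents were incubated with a DNA-repair-mutant yeast strain. Growth was then read and compared against vehicle-treated controls.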

[11] = NCI Yeast Anticancer Drug Screen. Data for the CLN2oe strain (AID 163);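 also: 0% = growth of vehicle-only control cultures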; details: S. cerevisiae CLN2oe strain, active compounds read high
In short: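 Here, growth inhibition in a cell-cycle-altered yeast strain after compound exposure was quantified against vehicle control growth.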

[12] = NCI Yeast Anticancer Drug Screen. Data for the cln2 rad14 strain (AID 165);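 also: 0% = growth equal to vehicle treated cultures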; details: S. cerevisiae cln2 rad14 strain, active compounds read high
In short: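 Growth of compound-exposed yeast (cln2 rad14 genotype) measured and expressed as inhibition relative to vehicle.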

[13] = NCI Yeast Anticancer Drug Screen. Data for the bub3 strain (AID 167); details: S. cerevisiae bub3 mutant strain, active compounds read high
In short: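 Inhibition values come from growth of compound-treated mutant yeast normalised to vehicle-treated controls.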

[14] = NCI Yeast Anticancer Drug Screen. Data for the wt2 strain (AID 169);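 also: 0% = growth of vehicle-treated yeast cultures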; details: S. cerevisiae wt2 strain growth inhibition, active compounds read high
In short: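 Genetically defined yeast strains from a DNA-repair/cell-cycle panel were used. Compound-exposed yeast growth was measured, and the inhibition was calculated relative to vehicle treatment.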

[15] = NCI Yeast Anticancer Drug Screen. Data for the rad18 strain (AID 177); details: S. cerevisiae rad18 mutant growth inhibition, active compounds read high
In short: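 Screen uses a yeast strain with a defined lesion in DNA damage repair; compound effect is read as loss of growth compared to untreated vehicle cultures.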

[16] = at 5.0 µM (retest, dose inferred, filed as 0.5)
[17] = at 50.0 µM (retest, dose inferred, filed as 5.0)

Measured: growth inhibition

O=C1c2ccccc2C(=O)c2c(NC3CCCCC3)ccc(Nc3ccc(S(=O)(=O)O)cc3)c21
inactive: [1]; at 33.0 µM 50% | [2]; at 1.2 µM -1% | [2]; at 3.7 µM -2% | [2]; at 11.0 µM 23% | [3]; [16] 5%
active: [1]; at 100.0 µM 71% | [2]; at 33.0 µM 79% | [2]; at 100.0 µM 72% | [3]; [17] 72% | [3]; at 50.0 µM 82.9%

CC(C)OC(=O)Oc1ccccc1OC(=O)OC(C)C
inactive: [4]; at 1.2 µM -3% | [4]; at 3.7 µM -3% | [4]; at 11.0 µM 1% | [4]; at 33.0 µM 2% | [4]; at 100.0 µM -3% | [5]; at 1.2 µM -2% | [5]; at 3.7 µM -3% | [5]; at 11.0 µM -1% | [5]; at 33.0 µM -3% | [5]; at 100.0 µM -2% | [6]; at 1.2 µM 2% | [6]; at 3.7 µM 3% | [6]; at 11.0 µM 3% | [6]; at 33.0 µM 2% | [6]; at 100.0 µM 4% | [7]; at 1.2 µM -5% | [7]; at 3.7 µM -3% | [7]; [16] 1% | [7]; at 11.0 µM -2% | [7]; at 33.0 µM -1% | [7]; [17] 3% | [7]; at 50.0 µM 39.3% | [7]; at 100.0 µM -1% | [8]; at 1.2 µM 0% | [8]; at 3.7 µM -1% | [8]; [16] -15% | [8]; at 11.0 µM 0% | [8]; at 33.0 µM 0% | [8]; [17] -5% | [8]; at 50.0 µM 20.9% | [8]; at 100.0 µM -1% | [9]; at 1.2 µM -6% | [9]; at 3.7 µM -4% | [9]; at 11.0 µM -3% | [9]; at 33.0 µM 0% | [9]; at 100.0 µM 0% | [10]; [16] -2% | [10]; [17] -6% | [10]; at 50.0 µM 1.8% | [11]; at 1.2 µM 2% | [11]; at 3.7 µM 4% | [11]; at 11.0 µM 3% | [11]; at 33.0 µM 1% | [11]; at 100.0 µM 4% | [12]; [16] 26% | [12]; [17] 55% | [12]; at 50.0 µM 23.2% | [13]; at 1.2 µM 0% | [13]; at 3.7 µM 0% | [13]; [16] 15% | [13]; at 11.0 µM 4% | [13]; at 33.0 µM 7% | [13]; [17] 8% | [13]; at 50.0 µM 15.7% | [13]; at 100.0 µM 9% | [14]; at 1.2 µM -3% | [14]; at 3.7 µM -2% | [14]; at 11.0 µM -2% | [14]; at 33.0 µM -3% | [14]; at 100.0 µM -2% | [1]; at 1.2 µM 0% | [1]; at 3.7 µM 1% | [1]; at 11.0 µM 2% | [1]; at 33.0 µM 3% | [1]; at 100.0 µM 3% | [2]; at 1.2 µM -1% | [2]; at 3.7 µM 0% | [2]; at 11.0 µM 1% | [2]; at 33.0 µM 1% | [2]; at 100.0 µM 2% | [3]; [16] -20% | [3]; [17] -7% | [3]; at 50.0 µM -9.1% | [15]; at 1.2 µM -3% | [15]; at 3.7 µM 1% | [15]; at 11.0 µM 0% | [15]; at 33.0 µM -3% | [15]; at 100.0 µM 0%

CCN(CC)[P+](c1ccccc1O)(N(CC)CC)N(CC)CC
inactive: [4]; at 1.2 µM -25% | [4]; at 3.7 µM -15% | [4]; at 11.0 µM 17% | [4]; at 33.0 µM 27% | [5]; at 1.2 µM -35% | [5]; at 3.7 µM -25% | [5]; at 11.0 µM 12% | [5]; at 33.0 µM 34% | [6]; at 1.2 µM -42% | [6]; at 3.7 µM -42% | [6]; at 11.0 µM -32% | [6]; at 33.0 µM 13% | [7]; at 1.2 µM -30% | [7]; at 3.7 µM 9% | [7]; [16] 37% | [7]; at 11.0 µM 43% | [7]; at 33.0 µM 54% | [7]; [17] 68% | [7]; at 50.0 µM 61.5% | [8]; at 1.2 µM -78% | [8]; at 3.7 µM -39% | [8]; [16] 28% | [8]; at 11.0 µM 29% | [8]; at 33.0 µM 24% | [8]; [17] 55% | [8]; at 50.0 µM 62.1% | [9]; at 1.2 µM -46% | [9]; at 3.7 µM -38% | [9]; at 11.0 µM -21% | [9]; at 33.0 µM 32% | [10]; [16] 7% | [10]; at 50.0 µM 64.8% | [11]; at 1.2 µM -56% | [11]; at 3.7 µM -8% | [11]; at 11.0 µM -23% | [11]; at 33.0 µM 5% | [12]; [16] 8% | [12]; at 50.0 µM 57.6% | [13]; at 1.2 µM -41% | [13]; at 3.7 µM -3% | [13]; [16] 23% | [13]; at 11.0 µM 23% | [13]; at 33.0 µM 60% | [13]; at 50.0 µM 54.6% | [14]; at 1.2 µM -25% | [14]; at 3.7 µM -13% | [14]; at 11.0 µM -19% | [14]; at 33.0 µM 7% | [1]; at 1.2 µM -60% | [1]; at 3.7 µM -61% | [1]; at 11.0 µM -22% | [1]; at 33.0 µM 30% | [2]; at 1.2 µM -82% | [2]; at 3.7 µM -50% | [2]; at 11.0 µM -25% | [2]; at 33.0 µM 11% | [3]; [16] 39% | [15]; at 1.2 µM -6% | [15]; at 3.7 µM 37% | [15]; at 11.0 µM 53% | [15]; at 33.0 µM 59%
active: [4]; at 100.0 µM 85% | [5]; at 100.0 µM 84% | [6]; at 100.0 µM 76% | [7]; at 100.0 µM 90% | [8]; at 100.0 µM 85% | [9]; at 100.0 µM 95% | [10]; [17] 99% | [11]; at 100.0 µM 93% | [12]; [17] 96% | [13]; [17] 98% | [13]; at 100.0 µM 87% | [14]; at 100.0 µM 77% | [1]; at 100.0 µM 73% | [2]; at 100.0 µM 74% | [3]; [17] 74% | [3]; at 50.0 µM 70.2% | [15]; at 100.0 µM 90%
